An excerpt weighted towards active compounds, which were near 2.8% of everything screened.
ATXN2 expr inh = Primary qHTS for Inhibitors of ATXN expression. HEK-293 ATXN2-luciferase reporter, luminescence, 24 h. Potency, µM (titrated, usually from 57 µM), most hits filed as inhibitors. actives 0.72% (n = 360,000). AID 1745845, 2022; note: nearly all actives have a fitted effect of over 55% in size
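ATXN2-luciferase reporter cells (luciferase flanked by upstream and downstream ATXN2 gene portions) were treated 24 h at 37 °C with compounds at up to 57 uM. SteadyGlo luminescence gave expression; GF-AFC fluorescence gave viability.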
HepG2 viability = qHTS for Inhibitors of TGF-b: Cytotox Counterscreen | Potency, µM (series often up to 46.1 µM), actives largely listed as cytotoxic | actives 0.76% (n = 410,000) | AID 588856, 2011 | HepG2 CAGA-GFP viability, ATP luminescence, 18 h
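CellTiter-Glo luminescence gave cytotoxicity after 18 hours at 37 degrees C. The cells were HepG2 CAGA-GFP in 1% FBS DMEM, stimulated with 500 pg/mL TGF-beta after compound addition. %Activity was normalised to no-cell wells (complete cell-killing) and DMSO (no toxicity), and curves were fitted and classified.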
HTT cytoprotect = qHTS Multiplex Assay to Identify Dual Action Probes in a Cell Model of Huntington: Cytoprotection (ATP); actives 0.14% (n = 230,000); PC12 HTT-Q103 induced, cytoprotection, ATP luminescence, 40 h; Potency, µM (highest dose often 56.4 µM), most hits filed as activators; AID 1471, 2008; note: nearly all actives have a fitted effect of over 45% in size
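Stable PC12 Q103-GFP cells in serum-supplemented, phenol red-free DMEM; induction by tebufenozide at 100 nM final; compound dose series; cell viability quantified luminescently from ATP.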
ATXN viability = Viability Counterscreen for Primary qHTS for Inhibitors of ATXN expression | S2 cells (HEK-293 line with an ATXN2-luciferase reporter) viability, CellTiter-Fluor protease fluorescence, 24 h | Potency, µM (titrated, usually from 56.7 µM), most hits filed as cytotoxic | actives 0.49% (n = 400,000); note: nearly all actives have a fitted effect of over 40% in size
HttQ103 aggreg = qHTS Multiplex Assay to Identify Dual Action Probes in a Cell Model of Huntington: Aggregate Formation (GFP); PC12 HttQ103-GFP aggregates, Acumen cytometry, 40 h; Potency, µM (series often up to 46.1 µM), most hits filed as inhibitors; actives 1.1% (n = 220,000); AID 1688, 2009; note: nearly all actives have a fitted effect of over 60% in size
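Multiplexed with ATP-based cell death, this channel scores GFP aggregates in PC12 cells expressing inducible HTTex1-Q103-GFP. Induction used 100 nM tebufenozide; compounds were tested in concentration series.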
TGFb SMAD3 inh = qHTS for Inhibitors of TGF-b | AID 588855, 2011 | Potency, µM (top dose mostly 46.1 µM), most hits filed as inhibitors | HepG2 CAGA-GFP TGF-b/SMAD3 reporter, GFP fluorescence, 18 h; TGF-beta stimulated, 500 pg/mL final | actives 1.2% (n = 410,000); note: nearly all actives have a fitted effect of over 65% in size
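GFP signal (ex488/em500-530) from TGF-beta-stimulated HEPG2 CAGA-GFP cells, 500 pg/mL final, 18 h at 37 degrees C in DMEM plus 1% FBS, normalized to unstimulated and DMSO-stimulated controls.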
A number is an active result; 0 = inactive; ? = inconclusive; - = no result given; [ ] = dose if it differs, or a comment. Calls come from the whole dose curve; as a rule, active = well fitted curve in the direction sought with a large enough effect; inconclusive = small, poorly fitted or top-dose-only effect, or another doubt; inactive = no such curve, though single readings can be large; an effect the other way counts as inactive or inconclusive.

SMILES	ATXN2 expr inh	HepG2 viability	HTT cytoprotect	ATXN viability	HttQ103 aggreg	TGFb SMAD3 inh
CCOC(=O)CSc1nc2cc(C(=O)N3CCC(C(N)=O)CC3)ccc2c(=O)n1-c1ccccc1	0	0	0	0	2.8µM	0
Nc1ccc(C(=O)OCCCc2nc3ccccc3[nH]2)cc1	0	10µM	0	0	0	0
CCN(CC)CCSc1nnc2c3cc(C)ccc3n(Cc3ccccc3)c2n1	?	0	0[10 µM]	16µM	0[9.22 µM]	?
COc1ccc(C2CC(c3ccccc3)=NN2c2ccc(S(N)(=O)=O)cc2)cc1 (stereo unspecified)	0	0	0[10 µM]	-	0[9.22 µM]	?
CC(=O)c1ccc(Nc2nc(C(N)Cc3ccc(C(F)(F)F)cc3)cs2)cc1 (stereo unspecified)	0	0	-	0	-	?
O=C1N/C(=N\N=C\c2cccs2)SC1Cc1cccc(Cl)c1Cl (stereo unspecified)	0	0	?	?	11µM	0
CCCSc1oc(-c2cccs2)nc1S(=O)(=O)c1ccc(C)cc1	0	0	-	0	-	0
C=CCNc1oc(-c2ccc(-c3ccccc3)cc2)nc1C#N	?	0	-	?	-	10µM
CCOc1ccc2nc(N/C(N)=N/C(=S)Nc3ccc(C)c(C)c3)nc(C)c2c1	0	0	0[10 µM]	0	0	0
COc1cc([C@H](O)C(=O)O)ccc1O	-	-	0[1.9 µM]	-	-	-
COc1cccc(Nc2ncc3nc(-c4ccccc4)c(=O)n(Cc4cccs4)c3n2)c1	-	-	0	-	-	-
O=C1CC(c2ccccc2)Cc2[nH]c(=O)c(C(=O)O)cc21 (stereo unspecified)	-	0	-	-	-	0
CC1=NN(c2ccc(C)c(C)c2)C(=O)/C1=C\C=C\c1ccc([N+](=O)[O-])o1	?	0	?	3.2µM	0	10µM
COc1cccc(C(=O)NNC2=C(C(=O)C(F)(F)F)CCC2)c1	0	4µM	0[10 µM]	0	0[9.22 µM]	?
CCc1ccc(S(=O)(=O)/N=C2\C=C(Nc3ccc(C(=O)O)cc3)C(=O)c3ccccc32)cc1	?	0	-	?	-	16µM
CCN(CCC#N)c1ccc(/C=C/c2ccnc3ccccc23)cc1	-	0	-	-	-	?
CCCc1sc(N/N=C/c2ccccn2)nc1-c1ccc(F)cc1	4µM	0	0[10 µM]	16µM	?	11µM
NC(=S)N1OC[C@@H]2COc3ccc4ccccc4c3[C@@H]21	14µM	0	0	0	?	?
CCN(Cc1ccccc1)S(=O)(=O)c1ccc(C(=O)Nc2nnc(-c3ccccc3OC)o2)cc1	?	0	0[10 µM]	0	22µM	0
CC(C)Oc1ccccc1/C=N/NC(=O)c1ccc(F)cc1	0	0	0[10 µM]	0	0	0
O=C(Nc1ccc([N+](=O)[O-])cc1Cl)c1cc(Cl)cc(Cl)c1O	-	0	-	-	-	?
COc1cc(O)oc1C=Nc1ccc(C(=O)O)cc1	0[11.3 µM]	14µM	0	0	0	0
CCCCOc1ccc(C(=O)C(CN2CCOCC2)c2ccccc2)cc1 (stereo unspecified)	?	0	-	-	0[9.22 µM]	?
COc1ccc(-c2onc(C)c2-c2cnn(-c3ccccc3)c2)c(O)c1C	0	0	0	0	0	0
Cc1cc(C)c2nc(C)cc(Nc3ccc(C(=O)N(C)C)cc3)c2c1	-	0	0[10 µM]	0	0[9.22 µM]	0
SMILES	ATXN2 expr inh	HepG2 viability	HTT cytoprotect	ATXN viability	HttQ103 aggreg	TGFb SMAD3 inh
COc1ccc(C(CCNCc2ccc(N(C)C)cc2)C(C)C)cc1 (stereo unspecified)	-	10µM	0[10 µM]	?	0[9.22 µM]	?
COc1cccc(C(=O)CC2c3c(c(Br)c4c(c3OC)OCO4)CCN2C)c1 (stereo unspecified)	-	-	0	-	-	-
CCOc1ccc(C(=O)C(CCC(CN(C)C)C(=O)c2ccc(OCC)cc2)CN(C)C)cc1 (stereo unspecified)	5.6µM	2.8µM	0[10 µM]	3.2µM	?	5µM
COc1cccc([C@@H]2Oc3ccc(Br)cc3C(=O)[C@H]2OC(=O)NS(=O)(=O)c2ccc(C)cc2)c1	-	-	0	-	-	-
NS(=O)(=O)c1cc(C(=O)OCC(=O)Nc2ccccc2[N+](=O)[O-])ccc1Cl	0	0	0[10 µM]	0	0	0
c1csc(C2=Nn3c(nnc3-c3ccncc3)SC2)c1	0	0	25µM	0	-	?
Nc1nc(=S)[nH]c2n[nH]nc12	-	0	-	-	-	0
CC1=CC(C)(C)Nc2ccc(OC(=O)CCN3C(=O)c4ccccc4C3=O)cc21	25µM	0	0[1.9 µM]	-	0[1.84 µM]	?
Cc1[nH]c2ccccc2c(=O)c1C(=O)/C=C/c1ccccc1	11µM	0	0[10 µM]	14µM	0[9.22 µM]	?
CC[C@@H](C)[C@H](NS(=O)(=O)c1cccc2ccccc12)C(=O)N[C@H](C=O)Cc1c[nH]c2ccccc12	-	-	0	-	-	-
CCCOc1ccc(C(=O)C(CN2CCCC2)c2ccccc2)cc1 (stereo unspecified)	?	0	-	?	?	?
FC(F)(F)c1ccc(Nc2nc3ccc(Oc4ccnc(-c5ncc(C(F)(F)F)[nH]5)c4)cc3[nH]2)cc1	0	-	-	-	-	-
O=Nc1c(O)n(Cc2ccc(Cl)c(Cl)c2)c2ccccc12	?	12.6µM	0	?	0	0
CCCN(CCC)CC(O)Cn1cc(/C=C/C(=O)c2ccc(OCC)cc2)c2ccccc21 (stereo unspecified)	?	13µM	-	-	-	?
CCOc1ccc(Br)cc1C1C(C(=O)OC)=C(C)NC2=C1C(=O)c1ccccc12 (stereo unspecified)	0	0	-	0	-	0
C=CCNC(=O)c1ccccc1NC(=O)C1COc2ccccc2O1 (stereo unspecified)	0	0	0[10 µM]	0	3.5µM	0
O=C1CCC2S/C(=C/Nc3ccc(C(F)(F)F)cc3)C(=O)N12 (stereo unspecified)	2.82µM	0	0	0	0	0
COc1ccc(OC)c(NC(=O)c2c(NCc3ccc(N(C)C)cc3)sc3c2CCCC3)c1	?	0	-	22µM	-	0
CC(Oc1ccccc1)C(=O)NCC1Cc2cc(F)cc(-c3ccccn3)c2O1 (stereo unspecified)	-	-	-	0	-	-
CO/N=C/NC(=O)N1OC[C@@H]2COc3ccc4ccccc4c3[C@@H]21	0	0	0	0	0	0
CCC1CN(CCNC(=O)c2ccccc2-n2cccn2)Cc2cc(OC)ccc2O1 (stereo unspecified)	-	-	-	0	-	-
CS(=O)(=O)c1ncc(Cl)c(C(=O)Nc2ccc3ccccc3c2)n1	?	5.6µM	0	20µM	?	5µM
O=C(NC1CCNCC1)c1[nH]ncc1NC(=O)c1c(Cl)cccc1Cl	0.385µM	-	-	-	-	-
O=c1[nH]c(=O)n(CCOc2ccc(Cl)cc2)cc1Br	0	0	0	0	0	0
O=C(Nc1ccc(OCC(=O)N2CCOCC2)cc1)c1cncc(Br)c1	0	0	-	0	11.2µM	0

Source: PubChem (National Center for Advancing Translational Sciences (NCATS))
